CYP2C9 inhib – blocks human cytochrome P450 2C9. CYP2C9 Supersomes, luciferin-H conversion, luminescence. inhibition, % at 5 µM. 96,000 compounds, 20% hits;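 active = blocking of liver enzyme CYP2C9 beyond about 50% at 5 µM, limit read from the data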
Target sequence (P11712 whole entry, looked up): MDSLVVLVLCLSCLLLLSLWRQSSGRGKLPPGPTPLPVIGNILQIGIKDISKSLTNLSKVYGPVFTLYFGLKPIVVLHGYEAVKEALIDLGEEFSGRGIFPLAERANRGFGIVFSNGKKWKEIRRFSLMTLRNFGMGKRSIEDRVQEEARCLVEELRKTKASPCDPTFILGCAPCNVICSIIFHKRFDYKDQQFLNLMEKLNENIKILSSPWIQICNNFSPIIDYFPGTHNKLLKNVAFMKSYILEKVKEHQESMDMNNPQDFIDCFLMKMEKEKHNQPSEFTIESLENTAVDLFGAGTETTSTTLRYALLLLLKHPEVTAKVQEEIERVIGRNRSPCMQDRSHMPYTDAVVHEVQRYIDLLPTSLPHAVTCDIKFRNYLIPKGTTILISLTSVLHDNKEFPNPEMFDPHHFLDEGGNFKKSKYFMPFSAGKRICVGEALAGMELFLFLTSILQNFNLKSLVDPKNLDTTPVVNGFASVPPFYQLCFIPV
CYP2C9 activ – CYP2C9 (human) activation. P11712. recombinant CYP2C9, luciferin-H conversion, luminescence; stronger effect = higher value; factor 1 = untreated enzyme, 0 = blocked. activation factor at 5 µM. 96,000 compounds, 1.4% hits. AID 1024;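 active = activation factor of 2 or more for CYP2C9 at a 5 µM dose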;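 also: 0 = sulfaphenazole-blocked wells and 1 = vehicle-only wells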
Cav32 inh – blocks human Cav3.2 T-type calcium channel | 100,000 compounds, 4% hits | AID 449739 | B-score at 10 µM | O95180 | Cav3.2-expressing cells, Fluo-4 calcium fluorescence FDSS; stronger effect = lower value;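 active = single-dose well whose peak fluorescence ratio is a statistical outlier from its plate by either plate-standardised score or position-corrected B-score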
CYP2C19 activ – cytochrome P450 2C19 (human) activation; P33261; recombinant CYP2C19, luciferin-H EGE luminescence; stronger effect = higher value; 0 = fully inhibited enzyme, 1 = untreated enzyme; activation factor at 5 µM; 96,000 tested, under 10 active;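 active = activation factor of at least 2 at 5 µM in the primary screen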;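 also: 0 = wells with 2.5 mM tranylcypromine and 1 = vehicle-only wells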
CYP2C19 inh – blocks human cytochrome P450 2C19 | P33261 | CYP2C19 Supersomes, luciferin-H EGE luminescence, 30 min | inhibition, % at 5 µM | 96,000 compounds, 21% hits | AID 778;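 active = CYP2C19 inhibition above a set limit at 5 µM in the primary screen, cut at about 50% in these data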;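 also: plate controls were negative control wells for no effect and 2.5 mM tranylcypromine positive control for full effect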
The depositor's hits bear a star; nt = no result given. Only some compounds are listed: those with a hit (about 27% of all), similar ones and a draw of the others.

SMILES | CYP2C9 inhib | CYP2C9 activ | Cav32 inh | CYP2C19 activ | CYP2C19 inh
Cn1c(SCCC(=O)O)nnc1-c1ccncc1 | nt | nt | -0.266 | nt | nt
Cc1cc(C)n2cc(CSc3ncccc3C(=O)O)nc2n1 | -14.4 | 1.1 | 0.232 | 1.2 | -17.3
O=C(Nc1ccc2c(c1)OCO2)[C@@H]1[C@@H]2C(=O)N(C3CCCCC3)C(=O)[C@@H]2C2c3ccccc3C=CN21 (stereo partly specified) | 8.2 | 0.9 | nt | 1.1 | -8.3
CCOC(=O)c1[nH]c(C(=O)O)c(CCC(=O)OC)c1C | 4.3 | 1 | 0.8 | 1.1 | -7.6
O=C1c2ccccc2-c2nc3ccccc3n21 | nt | nt | 0.945 | nt | nt
O=C(Cc1ccccc1)Nn1cnc2ccccc21 | 35.5 | 0.6 | -1.41 | 0.7 | 32.7
Cc1cc(C)n2nc(/C(C#N)=C/c3ccccc3)c(C#N)c2n1 | 17.6 | 0.8 | nt | 0.9 | 5.0
CCc1ccc(C2CC(c3ccccc3C)n3nc(N)nc3N2)cc1 (stereo unspecified) | -11.2 | 1.1 | -0.846 | 0.9 | 8.1
c1cc2c3c(cccc3c1)NC1(CCCCC1)N2 | 52.2* | 0.5 | -0.207 | 0.3 | 71.6*
O=C(Cn1nc(C(F)(F)F)c2c1CCC2)NCc1ccc(Cl)cc1 | nt | nt | -4.55* | nt | nt
C/C(N)=C(/C#N)C(=O)CSc1nnnn1-c1ccc(C)cc1 | -20.5 | 1.2 | 0.643 | 0.5 | 51.6*
COc1ccccc1N1CCN(C(=O)c2ccc(Cl)c(S(=O)(=O)NCc3ccco3)c2)CC1 | 77.4* | 0.2 | -0.313 | 0.3 | 69.6*
COc1ccccc1N1CCN(C(=O)c2cccc(N3C(=O)NC4CC3(C)Oc3ccccc34)c2)CC1 (stereo unspecified) | 13.0 | 0.9 | -3.92* | 1 | 4.4
CC1Cc2ccccc2N1C(=O)CSc1nc2c(c(=O)n(C)c(=O)n2C)n1Cc1ccccc1 (stereo unspecified) | 95.6* | 0 | -3.05 | 0.2 | 76.3*
O=C(NCC1CCCO1)C1CCN(S(=O)(=O)c2cccc3nonc23)CC1 (stereo unspecified) | -44.9 | 1.4 | 0.0445 | 1 | 1.5
COc1ccccc1NS(=O)(=O)c1ccc(C)c(C(N)=O)c1 | -4.4 | 1 | -0.331 | 0.1 | 87.9*
COc1ccccc1NC(=O)/C(C#N)=C/C=C/c1ccco1 | -203.2 | 3* | -1.5 | 1 | -3.7
O=S(=O)(NCC1CCCO1)c1ccc(S(=O)(=O)N(Cc2ccc(F)cc2)C2CCCCC2)cc1 (stereo unspecified) | nt | nt | -0.144 | nt | nt
CCOc1ccc(CCNS(=O)(=O)c2c(C)n[nH]c2C)cc1OCC | 20.3 | 0.8 | 0.296 | 0.9 | 7.5
CCN1C(=O)CSc2ccc(C(=O)NCc3ccc(OC)cc3)cc21 | 86.1* | 0.1 | -0.842 | 0.2 | 79.8*
CCOc1ccccc1NC(=O)C(=O)NCC1CCCN1CC (stereo unspecified) | 0.9 | 1 | 0.00663 | 1 | -1.2
Cc1ccc(S(=O)(=O)N2CC3(C)CN(S(=O)(=O)c4ccc(C)cc4)CC(C)(C2)C3)cc1 | 32.5 | 0.7 | 0.286 | 0.9 | 13.0
Cc1noc(C)c1CSc1nc2sc3c(c2c(=O)n1C)CCCC3 | 40.1 | 0.6 | -1.11 | 0.8 | 19.0
CCN(CC)CCn1c(=S)[nH]c2cc3c(cc2c1=O)OCO3 | 8.4 | 0.9 | -0.0379 | 1 | 0.8
Cc1ccc(C(=O)Oc2ccc(Cl)c3cccnc23)cc1[N+](=O)[O-] | 0.3 | 1 | nt | 1 | 3.0
SMILES | CYP2C9 inhib | CYP2C9 activ | Cav32 inh | CYP2C19 activ | CYP2C19 inh
O=C(OCC#CCSc1nnc(-c2ccncc2)o1)c1cccs1 | 77.7* | 0.2 | -4.28* | 0.2 | 78.6*
Fc1ccc(C2CC(c3ccccc3)n3ncnc3N2)cc1 (stereo unspecified) | 21.5 | 0.8 | 0.672 | 0.1 | 88.0*
CC(C)CCN(C)c1ccc(/C=N/n2cnnc2)cc1 | 95.4* | 0 | -1.12 | 0 | 98.8*
CCO/N=C(/C)c1c(O)c(C)c(-c2ccccc2)n(-c2ccccc2)c1=O | nt | nt | -1.22 | nt | nt
CSc1ccc(S(=O)(=O)Nc2ccc3c(c2)OCCO3)cc1 | 48.0 | 0.5 | -1.16 | 0.3 | 68.2*
COc1cccc2cc(C(C)N(CCCN3CCOCC3)C(=O)Nc3ccccc3)oc12 (stereo unspecified) | 31.6 | 0.7 | -0.102 | 0.9 | 12.0
O=C(COC(=O)Cc1ccc(S(=O)(=O)N2CCOCC2)s1)NCc1ccccc1 | 5.6 | 0.9 | 0.314 | 0.9 | 5.0
CC1Cc2ccccc2N1C(=O)CSC1=NCCS1 (stereo unspecified) | -18.9 | 1.2 | -2.04 | 0.9 | 13.8
N#Cc1cc(-c2ccccc2)cnc1Cl | -0.8 | 1 | 1.62 | 0.9 | 10.6
COc1ccc(NC(=O)CN(C)S(=O)(=O)c2ccccc2)c([N+](=O)[O-])c1 | 25.9 | 0.7 | -0.32 | 0.8 | 16.0
COc1ccc(-c2nnc3n2N=C(c2ccccc2)CS3)cc1OC | 75.6* | 0.2 | nt | 0.5 | 52.3*
Cn1c(SCC(=O)Nc2nccs2)nnc1-c1ccncc1 | 31.6 | 0.7 | 1.71 | 0.6 | 40.5
Cc1ccc(NS(=O)(=O)c2cccc(C(=O)N3CCOCC3)c2)cc1 | 39.7 | 0.6 | 0.484 | 0.3 | 72.4*
COc1ccc(C2C3=C(CCCC3=O)Nc3nc(SCc4ccccc4)nn32)cc1OC (stereo unspecified) | 42.2 | 0.6 | -0.784 | 0.9 | 14.8
CSc1ccccc1NC(=O)C1CCCO1 (stereo unspecified) | -29.1 | 1.3 | 0.0481 | 1.1 | -10.4
COCC(C)NC(=O)c1cc(-c2ccccc2OC)on1 (stereo unspecified) | -149.4 | 2.5* | -0.366 | 1 | -0.9
Cn1cccc1C(=O)NC(=O)CSc1nc2ccccc2s1 | -54.7 | 1.5 | -0.132 | 1 | 3.5
Clc1ccc(OCc2nn3c(C4CCCCC4)nnc3s2)cc1 | 90.1* | 0.1 | -2.7 | 0.7 | 27.8
CCC(C)n1nccc1NC(=O)C(C)OC(=O)c1cc2ccccc2[nH]1 (stereo unspecified) | 30.4 | 0.7 | -0.515 | 0 | 97.0*
O=C(NCCc1ccccc1)c1nc2c(nnn2Cc2ccccc2Cl)c(=O)[nH]1 | nt | nt | -3.65 | nt | nt
Cc1cc(C)c(S(=O)(=O)NCCC2CCCN2C)c(C)c1 (stereo unspecified) | -13.1 | 1.1 | -1.18 | 1 | 2.3
Oc1ccc(-c2nc3ncccn3c2Nc2ccc3c(c2)OCO3)cc1 | 58.6* | 0.4 | 0.754 | 0.6 | 43.8
Cc1cccc(N2CCN(C(=O)c3cn(C)c(=O)c4c3c3ccccc3n4C)CC2)c1C | 70.5* | 0.3 | nt | 0.9 | 8.5
N#Cc1cc(C#N)c(N2CCN(c3cccc(Cl)n3)CC2)nc1N | 35.6 | 0.6 | -1.73 | 0 | 97.8*
Cc1ccc(C)c(OCC(=O)NCCN(C)C)c1 | -5.2 | 1.1 | -0.296 | 1 | -2.0
Cc1cc(C(=O)NCc2cc(C(=O)O)oc2C)c(C)o1 | 1.0 | 1 | -0.193 | 1.1 | -5.5
O=C(O)CC1Sc2ccccc2NC1=O (stereo unspecified) | -36.2 | 1.4 | -0.00934 | 1.1 | -12.4
C=C(c1cccc2ccccc12)P(=O)(O)O | -10.0 | 1.1 | -0.0469 | 1.2 | -16.8
Cn1cnnc1-c1cccc(NS(=O)(=O)c2ccc(N3CCCC3=O)cc2)c1 | nt | nt | -0.334 | nt | nt

Screens from PubChem BioAssay.
